{
  "source": "PubChem BioAssay",
  "data": [
    {"experiment": "inhibitors of PAF-induced NFkB signaling in CF airway cells, dose response, cell-based, uHTS hits, panel, cytotoxicity readout (AID 624344)", "conditions": "CF bronchial epithelial cells, PAF-induced NFkB reporter inhibition, with PAF, run 1; at 79 µM (top of the series) unless noted", "units": {"inhibition": "%"}, "values": [
      {"smiles": "COc1cc2cncc(Cc3ccc(Cl)cc3)c2cc1OC", "inhibition": 104},
      {"smiles": "COc1ccc(-c2cn[nH]c2-c2ccc(O)cc2O)cc1", "inhibition": 104},
      {"smiles": "COc1ccc2[nH]c3c(c2c1)CCNC3=O", "inhibition": 103},
      {"smiles": "Clc1cncc(Cl)c1N/N=C/c1ccncc1", "inhibition": 105},
      {"smiles": "Cc1cccc(Nc2ncnc3ccc(Br)cc23)c1", "inhibition": 103},
      {"smiles": "COc1ccc(Cc2nnc(SCc3ccc([N+](=O)[O-])cc3)o2)cc1", "inhibition": 113},
      {"smiles": "Cc1ccc2nc(C(F)(F)F)c(C#N)c(N)c2c1", "inhibition": 114},
      {"smiles": "CN1CCN(c2ncnc3scc(-c4ccccc4Cl)c23)CC1", "inhibition": 113},
      {"smiles": "CCCN(CCC)c1ncnc2nc[nH]c12", "inhibition": 109},
      {"smiles": "CCN(CC)S(=O)(=O)c1ccc(NC(=O)Nc2cccc(C(F)(F)F)c2)cc1", "inhibition": 114},
      {"smiles": "O=[N+]([O-])c1ccc2ncnc(N3CCN(Cc4ccc5c(c4)OCO5)CC3)c2c1", "inhibition": 112},
      {"smiles": "OCCCNc1ncnc2scc(-c3ccc(Cl)cc3)c12", "inhibition": 115},
      {"smiles": "C=C(C)COc1ccc(-c2[nH]ncc2-c2ccc(OC)cc2)c(O)c1", "inhibition": 114},
      {"smiles": "CC(C)c1nc(NCCO)c(C#N)c2c1CCCC2", "inhibition": 112},
      {"smiles": "CC(=O)c1cccc(NC(=O)Nc2cccnc2)c1", "inhibition": 119},
      {"smiles": "Nc1ncnc(NCc2ccc(F)cc2)c1[N+](=O)[O-]", "inhibition": 99},
      {"smiles": "COc1ccc(-c2cc(=O)oc3c(C)c(OC(=O)c4cccs4)ccc23)cc1", "inhibition": 66.8},
      {"smiles": "O=C(Nc1cccc2[nH]ncc12)c1ccc(F)cc1", "inhibition": 102},
      {"smiles": "CCN1CCN(Cc2ccc(NC(=O)c3ccc(C)c(NC(=O)C(=O)c4c[nH]c5ccccc45)c3)cc2C(F)(F)F)CC1", "inhibition": 103},
      {"smiles": "CCn1c(Oc2ccccc2F)nc2c1c(=O)n(C)c(=O)n2C", "inhibition": 113}
    ]}
  ]
}
